Experimental findings from PubChem BioAssay (NCI) are described below.

Among the test systems are NCI-H226 lung; HOP-62 NSCLC; NCI-H460 lung; HOP-92 NSCLC; NCI-H522 lung; A549/ATCC NSCLC; 786-0 renal; COLO 205 colon; DU-145 prostate; K-562 leukemia; MALME-3M melanoma; MDA-MB-231 breast; RXF 393 renal; SF-268 CNS; SF-295 CNS; SF-539 CNS; UACC-257 melanoma; M14 melanoma; NCI-H322M lung.
What all share (assay): NCI-60 one-dose screen, 48 h (100 = growth as untreated, 0 = no growth, -100 = all killed)
What all share (details): 10 µM unless noted

The panel holds about 83,000 compounds, 20% with a hit somewhere; the sample as a whole holds those more often.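 Plates (96-well) were seeded with cells, treated with compound at one concentration, and incubated for 48 hours before percent growth was determined.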 Unmarked numbers belong to inactive results. Active and inactive are the calls of the source. How the source made its calls: active means growth percent below 10; inactive means the rest.

With `COc1cc(Cl)ccc1C`, the growth was 98.3% in the assay on NCI-H226 lung; 99.5% with HOP-62 NSCLC; 34% in the assay on NCI-H460 lung; 99.3% in the assay on HOP-92 NSCLC; 57% in the assay with NCI-H522 lung; 84.5% in the assay with A549/ATCC NSCLC. The growth in the assay with 786-0 renal was 100%; in the assay with COLO 205 colon, 94.1%; with DU-145 prostate, 5.38% (active); with K-562 leukemia it was 83.3%; with MALME-3M melanoma, 93.7%; in the assay with MDA-MB-231 breast, 85.9%. The growth is 91.2% with RXF 393 renal; 83.9% in the assay on SF-268 CNS; 79.2% with SF-295 CNS; 104% in the assay with SF-539 CNS; 85% in the assay on UACC-257 melanoma; 95.8% with M14 melanoma.

On to `COCCNC(C)=O`, for which the growth was 90.3% in the assay with NCI-H226 lung; 108% in the assay on NCI-H322M lung; 98.4% with HOP-62 NSCLC; 102% in the assay with NCI-H460 lung; 102% in the assay with HOP-92 NSCLC; 96.6% in the assay on NCI-H522 lung. Further, the growth with A549/ATCC NSCLC is 104%; with 786-0 renal it was 97.5%; in the assay with COLO 205 colon, 108%; in the assay on DU-145 prostate, 112%; in the assay with K-562 leukemia, 105%; in the assay with MALME-3M melanoma, 114%. The growth in the assay with MDA-MB-231 breast was 99.2%; in the assay on RXF 393 renal it was 104%; in the assay on SF-268 CNS it was 101%; in the assay on SF-295 CNS, 96.3%; with SF-539 CNS it was 99.5%; in the assay on UACC-257 melanoma it was 112%. For the same molecule, the growth in the assay on M14 melanoma is 109%.

In the case of `CC(C)(C)OC(=O)NCCc1ccc(N)cc1`, the growth in the assay with NCI-H226 lung is 94.9%; in the assay on NCI-H322M lung, 103%; with HOP-62 NSCLC it was 96.1%; in the assay with NCI-H460 lung, 97.4%; in the assay on HOP-92 NSCLC it was 88.4%; in the assay on NCI-H522 lung, 83.5%. For the same molecule, the growth was 91% with A549/ATCC NSCLC; 100% in the assay on 786-0 renal; 110% with COLO 205 colon; 103% in the assay on DU-145 prostate; 101% in the assay on K-562 leukemia; 95.8% in the assay with MALME-3M melanoma. The growth in the assay on MDA-MB-231 breast was 85.6%; in the assay on RXF 393 renal, 115%; in the assay with SF-268 CNS it was 96.3%; in the assay with SF-295 CNS, 99.2%; in the assay on SF-539 CNS, 107%; in the assay on UACC-257 melanoma, 98.2%. Moreover, the growth in the assay on M14 melanoma was 104%.

Turning to `CCCC(=O)Oc1ccc(CC)cc1`, the growth in the assay on NCI-H226 lung was 110%; with NCI-H322M lung, 106%; in the assay with HOP-62 NSCLC it was 98.9%; in the assay on NCI-H460 lung it was 105%; with HOP-92 NSCLC, 115%; in the assay with NCI-H522 lung it was 93%. Besides, the growth in the assay on A549/ATCC NSCLC was 101%; in the assay with 786-0 renal, 99.7%; in the assay with COLO 205 colon, 104%; in the assay on DU-145 prostate it was 109%; with K-562 leukemia, 96.7%; in the assay with MALME-3M melanoma, 104%. The growth in the assay on MDA-MB-231 breast was 111%; with RXF 393 renal, 117%; in the assay with SF-268 CNS it was 96.9%; in the assay on SF-295 CNS, 98.5%; with SF-539 CNS, 101%; with UACC-257 melanoma, 94.2%. The growth with M14 melanoma was 99%.

`OC1CCCN(Cc2ccccc2)C1` (stereo not drawn): the growth in the assay with NCI-H226 lung is 106%; in the assay on NCI-H322M lung it was 113%; in the assay with HOP-62 NSCLC, 107%; with NCI-H460 lung, 107%; in the assay on HOP-92 NSCLC, 106%; in the assay on NCI-H522 lung it was 101%. Also, the growth with A549/ATCC NSCLC is 85.4%; in the assay on 786-0 renal, 115%; in the assay on COLO 205 colon it was 102%; in the assay on DU-145 prostate, 121%; with K-562 leukemia it was 111%; in the assay with MALME-3M melanoma, 104%. Also, the growth is 103% in the assay on MDA-MB-231 breast; 107% in the assay with RXF 393 renal; 102% in the assay with SF-268 CNS; 114% with SF-295 CNS; 109% in the assay with SF-539 CNS; 93.9% with UACC-257 melanoma. The growth in the assay on M14 melanoma is 98.7%.

Regarding `COc1ccc(COC=O)cc1`, the growth with NCI-H226 lung is 100%; in the assay with NCI-H322M lung, 99.1%; with HOP-62 NSCLC it was 98.4%; in the assay on NCI-H460 lung, 104%; in the assay on HOP-92 NSCLC, 109%; with NCI-H522 lung, 95.5%. Besides, the growth in the assay on A549/ATCC NSCLC is 106%; in the assay with 786-0 renal it was 103%; in the assay with COLO 205 colon, 108%; with DU-145 prostate, 98.7%; with K-562 leukemia it was 96.5%; in the assay with MALME-3M melanoma, 102%. Moreover, the growth is 112% with MDA-MB-231 breast; 110% in the assay on RXF 393 renal; 95.9% in the assay on SF-268 CNS; 101% in the assay on SF-295 CNS; 105% in the assay with SF-539 CNS; 98.5% in the assay on UACC-257 melanoma. The growth in the assay on M14 melanoma was 104%.
